Shown is part of a subset that was picked to be rich in hits.
IL-1B inflam inh: qHTS for Inhibitors of Inflammasome Signaling: IL-1-beta AlphaLISA Primary Screen. activity change, % at 57.5 µM. AID 743279, 2014. THP-1 LPS/ATP IL-1B secretion, AlphaLISA, 16 h; hits give low values. actives 4.7% (n = 360,000); in the data active = activity change below about -50%; inconclusive = mostly about -30% to -49%
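Secreted IL-1B measured by AlphaLISA bead assay after 16 h compound exposure of THP-1 cells; compounds (final up to 57.5 uM) added 1 h before LPS (250 ng/mL) and ATP (1.25 mM) stimulation; lower signal means less secretion.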
HT1080 IDH1KD tx: qHTS for induction of synthetic lethality in tumor cells producing 2HG: qHTS for the HT-1080-IDH1KD cell line; HT-1080 IDH1 knockdown viability, ATP luminescence, 48 h; Potency, µM (titrated, usually from 46.1 µM), without a hit: at the highest dose activity, negative = toxicity, actives largely listed as cytotoxic; actives 2% (n = 360,000); AID 686971, 2013;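 note: potency is the fitted concentration of half-maximal effect; 0% = DMSO wells and -100% = cell-free medium wells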
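Assay cells: HT-1080 with IDH1 knockdown, 750 per well, RPMI/5% FBS. Exposure: 48 h at 37 °C following 2 h pre-incubation. Read: CellTiter-Glo luminescence; fitted concentration-response, curve class assigned.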
12-LOX inh: Primary qHTS assay for inhibitors of human arachidonate 12S-lipoxygenase (ALOX12): Round 2; actives 1.1% (n = 580,000); purified 12hLO, xylenol orange hydroperoxide absorbance; AID 1671190, 2021; Potency, µM (doses to about 108 µM), without a hit: top-dose activity change, negative = inhibition, hits mostly inhibitors; Polyunsaturated fatty acid lipoxygenase ALOX12 (Homo sapiens), P18054; note: potency is the fitted concentration of half-maximal effect
Target sequence (P18054 whole entry, looked up): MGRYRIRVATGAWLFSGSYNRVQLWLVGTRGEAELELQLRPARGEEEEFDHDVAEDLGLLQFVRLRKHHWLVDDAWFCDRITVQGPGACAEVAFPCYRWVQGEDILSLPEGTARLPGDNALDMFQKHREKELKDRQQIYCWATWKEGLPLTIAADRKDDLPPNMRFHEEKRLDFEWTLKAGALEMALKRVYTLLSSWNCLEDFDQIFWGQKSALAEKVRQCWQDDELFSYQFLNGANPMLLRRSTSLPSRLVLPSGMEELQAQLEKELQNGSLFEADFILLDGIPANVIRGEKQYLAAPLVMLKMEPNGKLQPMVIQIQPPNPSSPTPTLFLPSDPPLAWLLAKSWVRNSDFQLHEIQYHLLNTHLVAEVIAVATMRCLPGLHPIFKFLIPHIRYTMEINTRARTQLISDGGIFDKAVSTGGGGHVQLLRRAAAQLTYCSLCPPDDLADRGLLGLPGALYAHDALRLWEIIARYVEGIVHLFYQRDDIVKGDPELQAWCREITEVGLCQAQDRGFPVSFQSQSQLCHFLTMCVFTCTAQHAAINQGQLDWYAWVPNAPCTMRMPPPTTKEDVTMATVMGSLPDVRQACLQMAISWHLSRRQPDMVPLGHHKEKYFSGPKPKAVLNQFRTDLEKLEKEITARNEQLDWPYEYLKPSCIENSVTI
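Purified human 12hLO (150 nM final) in 25 mM Hepes, 0.01% Triton X-100, pH 7.0 was preincubated 15 min at room temperature with compound. Then 40 uM arachidonic acid was added, 30 min. Hydroperoxide was read by Fe-XO absorbance ratio 573/405 nm.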
HT1080-NT tox: qHTS for induction of synthetic lethality in tumor cells producing 2HG: qHTS for the HT-1080-NT fibrosarcoma cell line. HT-1080-NT fibrosarcoma viability, CellTiter-Glo ATP luminescence, 48 h. AID 686970, 2013. actives 1.6% (n = 360,000). Potency, µM (titrated, usually from 46.1 µM), without a hit: at the highest dose activity, negative = less viability, usual class: cytotoxic;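 note: NT is the 2HG producing partner of a matched IDH1 knockdown line; potency is the fitted concentration of half-maximal effect; 0% = DMSO-treated cells and -100% = media-only wells without cells; nearly all actives have a fitted effect of over 55% in size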
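Luminescent CellTiter-Glo readout after 48 hours of compound exposure at 37 degrees C defined viability of HT-1080-NT cells. Activity was normalized to DMSO wells and cell-free media wells; concentration-response curves were fitted and assigned curve classes.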
DT40 TDP1 no CPT: qHTS for Inhibitors of human tyrosyl-DNA phosphodiesterase 1 (TDP1): qHTS in cells in absence of CPT | DT40 Tdp1-/- hTDP1 cells, no CPT, ATP luminescence, 48 h | Potency, µM (titrated, usually from 46.2 µM), for inactives: at the highest dose activity change, negative = growth inhibition, actives largely listed as inhibitors | actives 15% (n = 420,000) | AID 686978, 2013; note: potency is the fitted concentration of half-maximal effect; nearly all actives have a fitted effect of over 55% in size
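Growth of hTDP1-complemented DT40 Tdp1-knockout cells is measured by ATP luminescence after at least 48 hr compound exposure at 37 °C, with DMSO substituting for the 20 nM CPT used in the parallel screen.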
TDP1 cell CPT: qHTS for Inhibitors of human tyrosyl-DNA phosphodiesterase 1 (TDP1): qHTS in cells in presence of CPT; chicken DT40 Tdp1-/-;hTDP1 cells + 20 nM CPT, ATP luminescence, 48 h; Potency, µM (titrated, usually from 46.2 µM), for inactives: at the highest dose activity change, negative = growth inhibition, actives largely listed as inhibitors; actives 12% (n = 420,000); AID 686979, 2013; note: potency is the fitted concentration of half-maximal effect; nearly all actives have a fitted effect of over 55% in size
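Chicken DT40 Tdp1-/- cells stably complemented with human TDP1 were seeded at 400 cells/well in medium containing 20 nM camptothecin, exposed to pin-transferred compounds, and grown at 37 °C for at least 48 hr. Viability was read as ATP luminescence.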
Active calls of the source: *; i = inactive; ? = inconclusive; · = not tested or not shown; ! = not active in a repeat; [ ] = remark or other dose. Unless noted, calls come from the whole dose curve; as a rule, active = well fitted curve in the direction sought with a large enough effect; inconclusive = small, poorly fitted or top-dose-only effect, or another doubt; inactive = no such curve, though single readings can be large; an effect the other way counts as inactive or inconclusive. Unless noted, % is set by controls: 0 for no effect and ±100 for the full control effect.

SMILES	IL-1B inflam inh	HT1080 IDH1KD tx	12-LOX inh	HT1080-NT tox	DT40 TDP1 no CPT	TDP1 cell CPT
CC(C(=O)NCc1cccnc1)N(c1ccc(Oc2ccccc2)cc1)S(C)(=O)=O (stereo not drawn)	·	·	-5%	·	·	·
CC(=O)OC1c2c(ccc3ccc(=O)oc23)OC(C)(C)C1OC(=O)CC(C)C (stereo not drawn)	0	-4%	22%	-6%	18µM*	23µM*
COC(=O)[C@H]1C[C@H](OC(=O)NC2CCCC2)[C@@]2(O)CN(S(=O)(=O)c3ccc(C)cc3)CC2[C@H]1C(=O)OC (stereo partly drawn)	-18	1%	-6%	11%	-28%	-11%
CCC(CNC(=O)c1ccc(C(=O)OC)cc1)c1ccccc1 (stereo not drawn)	·	·	-69%	·	·	·
OCc1cccc(Nc2ncnc3sccc23)c1	·	·	4%	·	·	·
CCOc1ccc(CC2S/C(=N/c3ccccn3)NC2=O)cc1 (stereo not drawn)	37	?	21%	?	?	-20%
CC1=C(C(=O)N(C(C)C)C(C)C)CC(CC(=O)NCC2CCCCC2)C(=O)N1Cc1ccc(F)cc1 (stereo not drawn)	?	-9%	-25%	-11%	18µM*	16µM*
CCc1cc2c(cc1C1(C)OCCO1)C(C)(C)CCC2(C)C	·	·	8%	·	·	·
O=C(NCc1ccccc1)C(c1ccncc1)n1c(=O)c(-c2ccco2)nc2ccccc21 (stereo not drawn)	-6	-1%	-5%	-4%	-27%	-25%
CS/C(=N\S(=O)(=O)c1cccs1)Nc1cccc(Cl)c1C	0	-11%	-9%	-4%	?	15µM*
CCC(C)NCC(O)(c1ccc(Cl)cc1)c1ccc(Cl)cc1 (stereo not drawn)	?	?	7%	?	23µM*	23µM*
Cc1cccc(NC(=S)N/N=C2/CCCC(C)C2)c1 (stereo not drawn)	·	·	35µM*	·	·	·
CCCc1cc(NCCCN2CCOCC2)n2c(nc3ccccc32)c1C#N	?	6%	449%	5%	21µM*	16µM*
COc1ccc(NC(=O)C(C(=O)Nc2ccc(OC)cc2)C23CC4CC(CC(C4)C2)C3)cc1	·	·	-24%	·	·	·
Cc1cc(C(=O)Nc2cccc(S(=O)(=O)N3CCOCC3)c2)c2ccccc2n1	23	0%	0%	-3%	23µM*	?
Cc1cc(C(=O)COC(=O)CC2Sc3ccccc3NC2=O)c(C)n1-c1ccc2c(c1)OCO2 (stereo not drawn)	26	-17%	-10%	-6%	?	?
Cc1nc(CCNC(=O)N(C)Cc2ccc3c(c2)OCO3)cs1	·	·	24%	·	·	·
COc1ccc(N2C(=O)CC(Sc3nc(C)cc(C)c3C#N)C2=O)cc1 (stereo not drawn)	1	-25%	4%	-2%	-17%	-2%
Cc1cccc(NC(=O)NC2CCSc3ccccc32)c1 (stereo not drawn)	·	·	-25%	·	·	·
CCC12CN3CC(C)(CN(C1)C3c1c[nH]c3ccccc13)C2=O (stereo not drawn)	·	·	5%	·	23µM*	?
CCc1ccc(NC(=O)c2ccc(F)c(S(=O)(=O)N(CC)c3ccccc3)c2)cc1	18	?	-18%	-24%	8.2µM*	?
COc1ccc(/C=N/OCC(=O)Nc2cc(C)on2)cc1OC	-4	6%	-15%	6%	-29%	9%
Cc1oc(-c2ccccc2Cl)nc1CS(=O)CC(=O)N1CCN(c2cccc(C(F)(F)F)c2)CC1 (stereo not drawn)	·	·	-18%	·	13µM*	9.2µM*
O=C(Nc1ccc(Cl)cc1Cl)c1cn2c(n1)CN(C(=O)c1cccnc1)CC2	·	·	1%[6.33 µM]	·	·	·
COC(=O)c1ccc(OC(=O)/C=C/c2ccc(Br)o2)cc1	·	·	11µM*	·	·	·
SMILES	IL-1B inflam inh	HT1080 IDH1KD tx	12-LOX inh	HT1080-NT tox	DT40 TDP1 no CPT	TDP1 cell CPT
Cc1cc(C(=O)CSc2nc3ccccc3c(=O)n2C)c(C)n1Cc1ccc2c(c1)OCO2	-19	5.8µM*	?	1%	6.5µM*	5.8µM*
Cc1ccc(C)c(CN2C(=O)c3ccccc3S(=O)c3ccc(C(=O)N4CCN(c5ccccc5F)CC4)cc32)c1 (stereo not drawn)	·	·	?	·	1.8µM*	5.8µM*
CCc1ccc(CCOc2ccc(CC3SC(=O)NC3=O)cc2)nc1 (stereo not drawn)	62	-11%	?	4%	?	21µM*!
CCc1cc2c(N3CCCCC3)ncnc2s1	11	-16%	28µM*	-16%	?	?
O=C(NCc1ccccc1)c1ccc2nc(-c3ccccc3)c(-c3ccccc3)nc2c1	·	·	-27%	·	·	·
Cc1ccc(-c2c(CN3CCN(c4cccc(C)c4)C(C)C3)csc2C)cc1 (stereo not drawn)	·	·	?	·	16µM*	?
COCCCNc1oc(-c2cccs2)nc1C#N	·	·	-17%	·	·	·
Cc1ccc2nc(-c3ccc(C)o3)c(Nc3ccc4c(c3)OCO4)n2c1	·	0%	·	4%	?	?
COc1ccc(-n2nc(C(=O)NCCc3cccc(C)c3)c3c4ccccc4n(C)c3c2=O)cc1Cl	·	·	-20%	·	-7%	-8%
CC(Sc1nnc(-c2ccco2)o1)C(=O)Nc1ccc2c(c1)OCO2 (stereo not drawn)	·	·	-35%	·	·	·
CCn1c(=O)n(CC)c2cc(N3CCCCC3)c(NC(=O)Nc3ccccc3C(F)(F)F)cc21	·	·	10%	·	10µM*	12µM*
Cc1cccc(N=C2NN=C(c3ccccc3F)CS2)c1C	-4	0%	-8%	5%	?	-27%
O=C(c1cccc(N2C(=O)C3C4C=CC(C4)C3C2=O)c1)N1CCCc2ccccc21 (stereo not drawn)	18	13%	27%	23%	?	-9%
S=C(NCc1ccc(Cl)cc1)Nc1ccc(Cl)cc1Cl	-1	-6%	1%	-17%	?	-14%
Cc1ccc(NS(=O)(=O)c2cc(C(=O)NCCSC3CCCCC3)ccc2C)cc1	-57*	?	-26%	?	?	?
Cc1ccc(C(=O)C(C)OC(=O)c2cc3ccccc3[nH]2)cc1 (stereo not drawn)	·	·	-20%	·	·	·

Assay outcomes as filed in PubChem.
